Rce1 inh: inhibitors of yeast Ras-converting enzyme | yeast membranes, quenched prenylated peptide cleavage fluorescence | calls only | 0.27% of 290,000 active;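 active = fall in fluorescence gain of 50% or more versus controls, with final raw signal at or below 3038400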
Target sequence (Q03530 whole entry, looked up): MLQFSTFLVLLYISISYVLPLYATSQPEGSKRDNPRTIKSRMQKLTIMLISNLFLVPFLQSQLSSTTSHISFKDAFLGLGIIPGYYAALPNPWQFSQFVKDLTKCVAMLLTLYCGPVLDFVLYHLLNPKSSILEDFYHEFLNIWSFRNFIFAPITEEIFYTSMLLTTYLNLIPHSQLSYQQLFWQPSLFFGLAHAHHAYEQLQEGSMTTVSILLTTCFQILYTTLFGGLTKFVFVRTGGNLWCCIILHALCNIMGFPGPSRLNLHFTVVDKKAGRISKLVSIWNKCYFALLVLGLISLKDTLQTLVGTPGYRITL
NALP3 yeast inh: blocks the NALP3 inflammasome reconstituted in yeast | inhibition, % at 10 µM | Yeast reconstituted NLRP3/ASC/caspase-1, beta-gal luminescence, 24 h | 0.39% of 330,000 active;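 active = inhibition of 50% or more; inactive = inhibition below 50%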
PERK inhibitor: inhibitors of human PERK kinase; CHO PERK-DD fusion, SEAP luminescence translation reporter; inhibition, % at 5.6 µM; 0.17% of 220,000 active; AID 1416;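 active = inhibition above the mean inhibition of all tested compounds plus 3 SD, set separately per screening campaign, cut at about 2.9% in these data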;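 also: PERK kinase domain activated by AP20187 dimerizer at 100 nM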
CR mimetic SO: lowers age-related superoxide in aged yeast cells. superoxide response (% of plate mean), % at 10 µM. AID 2690. 0.18% of 330,000 active. S. cerevisiae aged cells, superoxide DHE fluorescence; active compounds read low;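 active = superoxide response under a set limit, about three screen SD below normal, cut at about 65% in these data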;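 also: yeast aged for seven days with compound at 30 °C before DHE staining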
V-ATPase pH: yeast V-ATPase proton transport regulation by pHLuorin; S. cerevisiae, pHLuorin cytosolic pH fluorescence; response, % at 10 µM; 0.37% of 350,000 active; AID 504577; in the data active = response mostly above about 7.3%, no sharp cut-off; inactive = mostly below about 5.4%; also: actives read high
NALP1 inh: inhibitors of NALP1 inflammasome in yeast. inhibition, % at 10 µM. AID 2071. S. cerevisiae NALP1/ASC/caspase-1 growth, X-gal OD620, 72 h. 0.61% of 280,000 active; in the data active = inhibition mostly above about 24%, no sharp cut-off; inactive = mostly below about 32%
CR mimetic CP: yeast aging superoxide inhibition, cherry pick confirmation; shares compounds with CR mimetic SO; S. cerevisiae aging, superoxide DHE fluorescence; active compounds read low; superoxide response (% of plate), % at 10 µM; 1% of 850 active; AID 434994;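 active = superoxide signal below 65% of the plate average of sample wells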;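 also: cells aged with compound for 7 days at 30 degrees C before staining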
DHE counter: DHE fluorescence interference, counter-screen artifact; shares compounds with CR mimetic SO; fluorescence response, % at 10 µM; AID 435000; 850 tested, under 10 active; S. cerevisiae BY4741, flow cytometry; active compounds read low;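 active = fluorescence response below 15%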;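 also: lower means stronger quenching of DHE signal or ROS scavenging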
Numbers stand for hits. Only some compounds are listed: those with a hit (about 1.6% of all), similar ones and a draw of the others.

COc1ccc(C)cc1S(=O)(=O)Nc1ccc(F)cc1 was read as Rce1 inh inactive, NALP3 yeast inh inactive, PERK inhibitor inactive, CR mimetic SO inactive, V-ATPase pH inactive, NALP1 inh inactive, CR mimetic CP inactive and DHE counter inactive.
For Cc1[nH]c(=S)[nH]c(=O)c1CCOc1ccccc1 the results were Rce1 inh inactive, NALP3 yeast inh inactive, PERK inhibitor 3.1, CR mimetic SO inactive, V-ATPase pH inactive and NALP1 inh inactive.
`C#CCSc1nnc(-c2ccc(O)cc2)o1` gave NALP3 yeast inh inactive, PERK inhibitor inactive, CR mimetic SO inactive, V-ATPase pH inactive, NALP1 inh inactive, CR mimetic CP inactive and DHE counter inactive.
`CCCNS(=O)(=O)c1ccc(OCC(=O)OC)cc1` gave Rce1 inh inactive, NALP3 yeast inh inactive, PERK inhibitor inactive, CR mimetic SO inactive, V-ATPase pH inactive and NALP1 inh inactive.
`CCCCOC(=O)Nc1nnc(COc2ccccc2)s1` gave Rce1 inh inactive, NALP3 yeast inh inactive, PERK inhibitor inactive, CR mimetic SO inactive, V-ATPase pH inactive and NALP1 inh inactive.
For CSc1ccc(-c2c(C#N)c(N)nc3c2CCCC3)cc1 the results were Rce1 inh inactive, NALP3 yeast inh inactive, PERK inhibitor inactive, CR mimetic SO 64.2, V-ATPase pH inactive, NALP1 inh inactive, CR mimetic CP inactive and DHE counter inactive.
COc1ccc(/C=C\C(=O)O[C@@H]2C(O)C(O[C@@H]3OC(C)[C@H](O[C@@H]4OCC(O[C@H]5O[C@H](CO)[C@@H](O)C(O)C5O)C(O)C4O)C(O)C3O)[C@H](OC(=O)[C@]34CCC(C)(C)C[C@@H]3C3=CCC5[C@@]6(C)CC(O)C(O[C@@H]7OC(CO)C(O)[C@H](O)[C@H]7O)[C@@](C)(C(=O)O)C6CC[C@@]5(C)[C@]3(CO)CC4)O[C@H]2C)cc1 (stereo partly specified) was read as NALP3 yeast inh inactive, CR mimetic SO inactive and V-ATPase pH inactive.
For CC1Oc2ccccc2N(CC(=O)c2ccccc2)C1=O (stereo unspecified) the results were Rce1 inh inactive, NALP3 yeast inh inactive, PERK inhibitor inactive, CR mimetic SO 59.6, V-ATPase pH inactive, NALP1 inh inactive, CR mimetic CP inactive and DHE counter inactive.
For COc1cc(NC(=S)NC(=O)c2ccco2)ccc1NC(=O)C(C)C the results were Rce1 inh inactive, NALP3 yeast inh inactive, PERK inhibitor inactive, CR mimetic SO inactive, V-ATPase pH inactive and NALP1 inh inactive.
CCCc1c(NC(=O)Nc2ccc(F)cc2)cnn1-c1ccccc1 was read as Rce1 inh inactive, NALP3 yeast inh inactive, PERK inhibitor inactive, CR mimetic SO 61, V-ATPase pH inactive, NALP1 inh inactive, CR mimetic CP inactive and DHE counter inactive.
`Cc1cccc(NS(=O)(=O)c2ccc(C)c(C(=O)OCC(=O)Nc3cc(C)on3)c2)c1` gave Rce1 inh active, NALP3 yeast inh inactive, PERK inhibitor inactive, CR mimetic SO inactive, V-ATPase pH inactive and NALP1 inh inactive.
O=C(C[C@H]1C[C@@H]2c3cc(NC(=O)Nc4ccccc4F)ccc3O[C@@H]2[C@H](CO)O1)NCc1ccccn1 was read as V-ATPase pH inactive.
`Cc1cccc(OCC(=O)N2CCc3ccccc3C2)c1C` gave V-ATPase pH inactive.
c1nc(CCO[C@H]2CCCCO2)cc2cc3c(cc12)OCO3 was read as NALP3 yeast inh inactive, CR mimetic SO inactive and V-ATPase pH inactive.
For COc1ccc(-c2ccc(-c3nnc(-c4cc(OC)ccc4OC)o3)cc2)cc1 the results were Rce1 inh active, NALP3 yeast inh inactive, PERK inhibitor inactive, CR mimetic SO inactive, V-ATPase pH inactive and NALP1 inh inactive.
C[C@@H]1CN([C@@H](C)CO)C(=O)CCCn2cc(nn2)CO[C@H]1CN(C)C(=O)c1ccc2ccn(C)c2c1 was read as V-ATPase pH inactive.
For C#Cc1cccc(-n2nnc(C(=O)OC)c2-c2ccccc2)c1 the results were Rce1 inh inactive, NALP3 yeast inh inactive, CR mimetic SO 51.6, V-ATPase pH inactive, NALP1 inh inactive, CR mimetic CP inactive and DHE counter inactive.
`COCCN=C1Sc2nc3cc(C)c(C)cc3cc2CN1Cc1cccs1` gave Rce1 inh inactive, NALP3 yeast inh inactive, PERK inhibitor inactive, CR mimetic SO inactive and V-ATPase pH inactive.
For Cc1ccc(C)c(NS(=O)(=O)c2ccccc2C)c1 the results were Rce1 inh inactive, NALP3 yeast inh inactive, CR mimetic SO inactive, V-ATPase pH inactive, NALP1 inh inactive, CR mimetic CP inactive and DHE counter inactive.
Screening CC12CCC3c4ccccc4CCC3(CO1)C2 (stereo unspecified) returned V-ATPase pH inactive.
Screening COc1ccc(N(CC(=O)N2CCN(c3ccccc3)CC2)S(=O)(=O)c2ccccc2)cc1 returned V-ATPase pH inactive.
Screening COCCn1c(SCC(=O)Nc2ccc(NC(C)=O)cc2)nc2ccccc2c1=O returned Rce1 inh inactive, NALP3 yeast inh inactive, CR mimetic SO 51, V-ATPase pH inactive, NALP1 inh inactive, CR mimetic CP inactive and DHE counter inactive.
`O=C(/C=C/c1ccccc1[N+](=O)[O-])Oc1ccccc1` gave Rce1 inh inactive, NALP3 yeast inh inactive, CR mimetic SO inactive and NALP1 inh inactive.
For Nc1nnc(-c2ccccc2Cl)s1 the results were Rce1 inh inactive, NALP3 yeast inh inactive, PERK inhibitor inactive, CR mimetic SO inactive, V-ATPase pH inactive and NALP1 inh inactive.
`COc1ccccc1OCC(=O)NCCSCc1ccc(Cl)cc1` gave Rce1 inh inactive, NALP3 yeast inh inactive, PERK inhibitor inactive, CR mimetic SO inactive, V-ATPase pH inactive and NALP1 inh 64.
`CCOc1ccc(N/N=C(/C#N)C(N)=O)cc1` gave Rce1 inh inactive, NALP3 yeast inh inactive, PERK inhibitor inactive, CR mimetic SO 45.6, V-ATPase pH inactive, NALP1 inh inactive, CR mimetic CP inactive and DHE counter inactive.
Cc1ccc(C)c(NC(=O)CN(C)C(=O)c2oc3c(Cl)cccc3c2C)c1 was read as Rce1 inh inactive, NALP3 yeast inh inactive, CR mimetic SO 65, V-ATPase pH inactive, CR mimetic CP inactive and DHE counter inactive.
Screening CC1(C)CC(=O)C(C=NCCN2CCN(CC(=O)Nc3ccc(Cl)cc3)CC2)=C(O)C1 returned Rce1 inh inactive, NALP3 yeast inh inactive, PERK inhibitor inactive, CR mimetic SO inactive, V-ATPase pH inactive and NALP1 inh inactive.
For O=C(CN1CCN(c2ccccn2)CC1)Nc1cc(C(F)(F)F)ccc1Cl the results were Rce1 inh inactive, NALP3 yeast inh inactive, PERK inhibitor inactive, CR mimetic SO inactive, V-ATPase pH inactive, NALP1 inh inactive, CR mimetic CP inactive and DHE counter inactive.
`Cc1ccc(C(=O)Nc2nc(-c3ccccn3)cs2)o1` gave Rce1 inh inactive, NALP3 yeast inh inactive, PERK inhibitor inactive, CR mimetic SO inactive, V-ATPase pH inactive and NALP1 inh inactive.
`O=c1[nH]cnc(O)c1C(c1ccc2c(c1)OCO2)c1c(O)nc[nH]c1=O` gave Rce1 inh inactive, NALP3 yeast inh inactive, PERK inhibitor inactive, CR mimetic SO inactive, V-ATPase pH inactive and NALP1 inh 28.5.
`COc1cc(OC)cc(-c2nnc(SCC(=O)N(C(C)C)C(C)C)o2)c1` gave Rce1 inh inactive, NALP3 yeast inh inactive, PERK inhibitor inactive, CR mimetic SO inactive, V-ATPase pH inactive, NALP1 inh inactive, CR mimetic CP inactive and DHE counter inactive.
Screening CC(OC(=O)[C@H](C)N=C1NS(=O)(=O)c2ccccc21)C(=O)Nc1ccc(F)c(F)c1F (stereo partly specified) returned V-ATPase pH inactive.

Source: PubChem
